Consider twelve compounds from PubChem BioAssay (NCATS).

SMILES strings stand for the structures. Records with an inconclusive call do not appear. A call without a number means that no potency is given here. Active and inactive are the calls of the source. Calls follow the shape of the dose curve; as a rule, active = well fitted curve in the direction sought with a large enough effect; inconclusive = small, poorly fitted or top-dose-only effect, or another doubt; inactive = no such curve, though single readings can be large; an effect the other way counts as inactive or inconclusive.

Assay [1] deals with N-terminal Xaa-Pro-Lys N-methyltransferase 1 (Homo sapiens) (UniProt Q9BV86). Kind of assay: qHTS Assay for Inhibitors of N-terminal methyltransferase 1 (NTMT1): LOPAC validation of the NTMT1 SAHH-coupled ThioGlo3 Assay (AID 1347143). Also: nearly all actives have a fitted effect of over 70% in size. Also: potency is read from the fitted curve at half-maximal effect. Conditions: recombinant NTMT1, SAHH-coupled ThioGlo3 fluorescence; series mostly up to 114 µM. The essentials: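 Fluorescence read-out (excitation 340nm, emission 450nm) of SAH-derived thiol, measured via SAHH coupling and ThioGlo3, taken immediately and after a 30 min room-temperature reaction, then normalized to the background read. Enzyme: NTMT1 at 125nM; cofactor SAM 100uM in the added reagent.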
(qHTS replaces the single test concentration by a dilution series.)

Assay [2] concerns Zika virus NS2B-NS3 protease (unlinked). Briefly: Optimization of GU AMC qHTS for Zika virus inhibitors: Unlinked NS2B-NS3 protease assay (AID 1347151). Also: nearly all actives have a fitted effect of over 80% in size. Particulars: recombinant ZIKV NS2B-NS3 protease, fluorogenic AMC substrate; series mostly up to 52.5 µM. The essentials:
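Percent inhibition is derived from the 15-min change in AMC fluorescence, normalized against no-inhibitor and no-enzyme controls, then fitted to a 4-parameter Hill curve. Aprotinin was the intraplate control.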

Assay [3] concerns Zika virus NS2B-NS3 protease. Briefly: Primary screen GU AMC qHTS for Zika virus inhibitors (AID 1347154). Also: nearly all actives have a fitted effect of over 70% in size. Particulars: Zika NS2B-NS3 unlinked protease, AMC fluorogenic substrate; series mostly up to 54.1 µM. The essentials:
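Unlinked Zika NS2B hydrophilic domain/NS3 protease domain noncovalent complex (25 nM final) in 10 mM Tris-HCl pH 8.0, 0.01% Tween 20, with AMC peptide substrate. Fluorescence (ex 340, em 450 nm) change over 15 min, room temperature; percent inhibition fitted to 4-parameter Hill equation.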

For assay [4], the target named is Lysine-specific demethylase 5B (Homo sapiens) (UniProt Q9UGL1). Briefly: Optimization screen for KDM5B Histone Demethylases FDH coupled qHTS against the LOPAC library (AID 1347166). Particulars: KDM5B demethylation, FDH-coupled NADH fluorescence (FDH is formaldehyde dehydrogenase); series mostly up to 57.5 µM. The gist of the method:
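KDM5BDeltaAP (200nM final) preincubated 10 min with compound, then 12.5uM H3K4Me3, 25uM a-ketoglutarate, ascorbate, Fe(II), NAD+ and FDH added; 50mM HEPES pH 7.5, 0.01% Tween-20. NADH fluorescence (340/450 nm) change over 30 min, room temperature.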

The test system of assay [5] is Zika virus NS2B-NS3 protease (unlinked complex). Kind of assay: Confirmatory screen GU AMC qHTS for Zika virus inhibitors (AID 1347153). Also: nearly all actives have a fitted effect of over 70% in size. Conditions: Recombinant NS2B-NS3 protease, AMC substrate fluorescence; series mostly up to 57.1 µM. The gist of the method: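 Noncovalent NS2B hydrophilic domain/NS3 protease complex (25 nM) in 10 mM Tris-HCl pH 8.0, 0.01% Tween 20 was preincubated 15 min at room temperature with compounds. Then 10 µM AMC substrate (Km 18.3 µM) was added; fluorescence was read over 15 min and fitted to a 4-parameter Hill equation.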

Assay [6] is described as follows: Confirmatory screen NINDS Rhodamine qHTS for Zika virus inhibitors (AID 1347161). Also: potency is read from the fitted curve at half-maximal effect; nearly all actives have a fitted effect of over 60% in size. Conditions: purified enzyme assay, Rhodamine110 substrate fluorescence, 15 min; series mostly up to 114 µM. The gist of the method:
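Purified NS2B-NS3 protease with the NS2B hydrophilic domain joined by a flexible linker (25 nM) in 10 mM Tris-HCl pH 8.0, 0.01% Tween 20, preincubated 15 min at RT with compound; Rhodamine110 peptide substrate 1.5 µM; fluorescence change over 15 min; 4-parameter Hill fit.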

For assay [7], the system named is Zika virus NS2B-NS3 protease (linked). Briefly: 384 well plate NINDS AMC confirmatory qHTS for Zika virus inhibitors (AID 1347163). Also: potency is read from the fitted curve at half-maximal effect; nearly all actives have a fitted effect of over 50% in size. Conditions: Recombinant NS2B-NS3 protease, Ac-VKTGKR-AMC fluorescence. The gist of the method:
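Linked protease 5/30/60 nM final; cpds up to 1 mM final, ~15 min preinc. Substrate Ac-VKTGKR-AMC 30 microM final. RT, dark, 25 min; FI ex 355/em 460; normalized to no-enzyme/no-inhibitor ctrls.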

Assay [8] has as its system Zika virus NS2B-NS3 protease (linked construct). Kind of assay: 384 well plate NINDS Rhodamine confirmatory qHTS for Zika virus inhibitors (AID 1347164). Also: potency is read from the fitted curve at half-maximal effect; nearly all actives have a fitted effect of over 65% in size. Conditions: rhodamine-110 peptide substrate fluorescence; series mostly up to 100 µM. The essentials: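 Compounds are incubated about 15 minutes with linked protease (5, 30 or 60 nM final). Rhodamine 110-tagged Ac-LKRR substrate (10 microM final) is added and fluorescence measured after 25 minutes.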

Assay [9] can be described thus: Vero cells viability qHTS for Zika virus inhibitors (AID 1347167). Conditions: cytotoxicity counter-screen (Zika); series mostly up to 45.9 µM. The gist of the method:
(§1)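 Counter-screen for cytotoxicity of hits from NS2B-NS3 protease qHTS. Overnight-attached cells (2.5 x 10^5 cells/mL, DMEM/4% FBS) were dosed in titration, incubated 24 to 48 hours, then assayed by CellTiter Glo.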

A short description of assay [10]: HepG2 cells viability qHTS for Zika virus inhibitors (AID 1347168). Particulars: Zika counter-screen; series mostly up to 45.9 µM. The gist of the method: as §1
Assay [11] can be described thus: Tertiary RLuc qRT-PCR qHTS assay for Zika virus inhibitors (AID 1347169). Also: top concentration of the series differs between compounds; nearly all actives have a fitted effect of over 55% in size. Particulars: infected Vero cells, reporter luminescence, 48-72 h; series mostly up to 45.9 µM. The gist of the method: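 Orthogonal cell-based infection assay using recombinant ZIKV-RLuc (Cambodian) in Vero cells; compound added prior to virus at MOI 1-2. Incubation lasts 48-72 hrs at 37 degrees C before live-cell Renilla substrate is added and luminescence measured.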

Assay [12] deals with Zika virus NS2B-NS3 protease (linked construct). Kind of assay: Primary screen NINDS Rhodamine qHTS for Zika virus inhibitors (AID 1347160). Also: potency is read from the fitted curve at half-maximal effect; nearly all actives have a fitted effect of over 55% in size. Particulars: purified NS2B-NS3 protease, Rhodamine110 substrate fluorescence; series mostly up to 57.1 µM. The gist of the method: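 Purified linked NS2B-NS3 protease (NS2B hydrophilic domain joined to NS3 protease by flexible linker), 25 nM in 10 mM Tris-HCl pH 8.0, 0.01% Tween 20. Compounds titrated, 15 min preincubation at room temperature; 1.5 microM Rhodamine110 substrate, FITC fluorescence change over 15 min.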

Chain of N-terminal Xaa-Pro-Lys N-methyltransferase 1 (Homo sapiens) (Q9BV86 whole entry, looked up): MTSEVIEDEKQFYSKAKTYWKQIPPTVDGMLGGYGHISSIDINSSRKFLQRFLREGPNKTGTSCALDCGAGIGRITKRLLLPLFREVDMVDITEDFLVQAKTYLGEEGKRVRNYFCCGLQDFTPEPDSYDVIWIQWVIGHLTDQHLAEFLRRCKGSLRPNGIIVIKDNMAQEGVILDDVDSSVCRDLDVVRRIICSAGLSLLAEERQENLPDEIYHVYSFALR
Chain of Lysine-specific demethylase 5B (Homo sapiens) (Q9UGL1 whole entry, looked up): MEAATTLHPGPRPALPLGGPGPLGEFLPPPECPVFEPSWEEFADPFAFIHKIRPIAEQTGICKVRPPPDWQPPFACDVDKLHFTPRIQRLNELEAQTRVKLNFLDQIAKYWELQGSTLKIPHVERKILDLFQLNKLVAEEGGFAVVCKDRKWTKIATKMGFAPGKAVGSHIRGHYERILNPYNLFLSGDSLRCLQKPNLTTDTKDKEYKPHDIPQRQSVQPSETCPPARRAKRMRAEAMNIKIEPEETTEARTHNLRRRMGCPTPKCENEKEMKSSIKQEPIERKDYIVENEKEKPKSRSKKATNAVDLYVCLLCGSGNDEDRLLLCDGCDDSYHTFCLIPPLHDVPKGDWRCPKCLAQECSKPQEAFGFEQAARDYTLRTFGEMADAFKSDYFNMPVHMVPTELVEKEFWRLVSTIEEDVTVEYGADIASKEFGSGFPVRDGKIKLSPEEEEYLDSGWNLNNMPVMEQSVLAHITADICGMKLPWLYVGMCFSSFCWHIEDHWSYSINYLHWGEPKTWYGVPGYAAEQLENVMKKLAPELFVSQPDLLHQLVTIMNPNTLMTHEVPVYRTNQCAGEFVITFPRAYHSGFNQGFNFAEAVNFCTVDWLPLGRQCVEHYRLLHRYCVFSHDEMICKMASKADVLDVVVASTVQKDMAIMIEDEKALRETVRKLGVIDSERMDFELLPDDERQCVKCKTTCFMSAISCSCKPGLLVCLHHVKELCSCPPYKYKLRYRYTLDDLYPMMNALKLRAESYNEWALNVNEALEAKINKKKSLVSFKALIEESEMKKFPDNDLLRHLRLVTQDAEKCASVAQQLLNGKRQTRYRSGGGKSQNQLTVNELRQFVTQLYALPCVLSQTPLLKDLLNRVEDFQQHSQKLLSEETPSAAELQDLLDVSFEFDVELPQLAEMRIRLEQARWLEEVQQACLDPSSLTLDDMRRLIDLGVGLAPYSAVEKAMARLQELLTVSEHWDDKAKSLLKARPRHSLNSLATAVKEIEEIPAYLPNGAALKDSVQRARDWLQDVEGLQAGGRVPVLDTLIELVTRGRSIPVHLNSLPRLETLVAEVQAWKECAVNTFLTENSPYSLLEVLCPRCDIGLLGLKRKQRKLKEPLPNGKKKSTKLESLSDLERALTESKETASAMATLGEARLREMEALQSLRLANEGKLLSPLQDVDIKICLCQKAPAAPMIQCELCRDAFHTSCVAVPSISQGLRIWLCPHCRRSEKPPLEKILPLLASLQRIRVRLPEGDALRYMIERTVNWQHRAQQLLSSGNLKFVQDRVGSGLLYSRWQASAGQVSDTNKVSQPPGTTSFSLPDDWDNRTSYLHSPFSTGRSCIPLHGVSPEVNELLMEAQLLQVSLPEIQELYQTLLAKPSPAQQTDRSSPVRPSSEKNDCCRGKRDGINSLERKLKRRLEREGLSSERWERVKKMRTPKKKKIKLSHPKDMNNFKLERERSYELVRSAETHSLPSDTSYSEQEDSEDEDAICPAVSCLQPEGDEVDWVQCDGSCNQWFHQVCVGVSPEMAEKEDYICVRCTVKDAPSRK

For the compound `O=[N+]([O-])c1ccc2c(c1)S(=O)(=O)C=C2`, the Potency in [1] was 44.7 µM (active). In addition, the Potency result in [2] and in assay [3] was “inactive” each time.
`CN1CC(=O)N/C1=N/C(=O)Nc1cccc(Cl)c1`: the Potency entry in [1], in assay [2] and in assay [3] was “inactive” in each case. Further, the compound was called inactive in assay [4].
On to `O=C(NOCC1CC1)c1cc(Br)c(F)c(F)c1Nc1ccc(I)cc1Cl`, for which the result in assay [5] was inactive. Besides, the Potency in assay [6] was 3.92 µM (active); in [7], 44.7 µM (active); in [8] it was 31.6 µM (active).
As to `O=C1C(SCCO)=C(SCCO)C(=O)c2ccccc21`, in assay [3], the Potency entry was “inactive”.
With `NC(=O)C(=O)O`, the result in assay [9] and in assay [10] was inactive. In addition, the Potency entry in [11] is “inactive”.
For `Cn1c(=O)c2[nH]c(-c3ccccc3)nc2n(C)c1=O`, the outcome in [9] and in [10] was inactive. Further, in [11], the Potency result is “inactive”.
With `CC(N)C(=O)OC(C)(C)Cc1ccc(Cl)cc1` (stereo not given), the Potency result in [2] and in [3] was “inactive” each time. Also, the outcome in assay [4] was inactive.
Turning to `O=C1NC(=O)/C(=C/c2ccc3nccnc3c2)S1`, the Potency result in [2] was “inactive”.
Regarding `CSc1ccccc1N1CCN(CCCCCC(=O)NC2CCCc3ccccc32)CC1` (stereo not given), the Potency result in assay [2] and in [3] was “inactive” throughout. Besides, the call in assay [4] was inactive.
Regarding `O=c1cc(-c2ccccc2)oc2c(O)c(O)ccc12`, the results for the Potency in [1] and in [12] were 56.2 µM (active) and 6.97 µM (active), respectively.
With `CC(C)(NS(=O)(=O)c1ccc(Oc2ccc(F)cc2)cc1)C(=O)NO`, the Potency entry in [2] was “inactive”.
`C=CCc1cccc(/C=N/NC(=O)CN2CCN(Cc3ccccc3)CC2)c1O`: the Potency entry in [1] and in assay [3] was “inactive” in each case.
